This is part of a sample that, as a whole, favours compounds with a hit. Of some 83,000 tested, about 20% had one in any assay.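 Note: values are percent growth. 100 is the growth of untreated cells, values between 100 and 0 indicate rising inhibition; between -100 and 0 indicates cell death.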 The source made the active and inactive calls. How the source made its calls: active means growth percent below 10; inactive means the rest.
Experiments:
Experiment in all cases: NCI-60 one-dose screen, 48 h (100 = growth as untreated, 0 = no growth, -100 = all killed)
Settings in all cases: 10 µM unless noted
HCT-15 colon = system: HCT-15 colon
HT29 colon = system: HT29 colon
SNB-75 CNS = system: SNB-75 CNS
SNB-19 CNS = system: SNB-19 CNS
U251 CNS = system: U251 CNS
PC-3 prostate = system: PC-3 prostate
UACC-62 melanoma = system: UACC-62 melanoma
LOX IMVI melanoma = system: LOX IMVI melanoma
SK-MEL-28 melanoma = system: SK-MEL-28 melanoma
SK-MEL-2 melanoma = system: SK-MEL-2 melanoma
EKVX NSCLC = system: EKVX NSCLC
SN12C renal = system: SN12C renal
UO-31 renal = system: UO-31 renal
TK-10 renal = system: TK-10 renal
ACHN renal = system: ACHN renal
CAKI-1 renal = system: CAKI-1 renal
A498 renal = system: A498 renal
CCRF-CEM leukemia = system: CCRF-CEM leukemia
MOLT-4 leukemia = system: MOLT-4 leukemia

Measured: growth

CSc1nc2c(c(=O)[nH]1)C1(C(=O)Nc3ccccc31)c1c(nc(SC)[nH]c1=O)N2
inactive: HCT-15 colon 107% | HT29 colon 112% | SNB-75 CNS 99.5% | SNB-19 CNS 106% | U251 CNS 97.9% | PC-3 prostate 107% | UACC-62 melanoma 99.8% | LOX IMVI melanoma 102% | SK-MEL-28 melanoma 105% | SK-MEL-2 melanoma 105% | EKVX NSCLC 108% | SN12C renal 102% | UO-31 renal 87.1% | TK-10 renal 110% | ACHN renal 103% | CAKI-1 renal 103% | A498 renal 116% | CCRF-CEM leukemia 109% | MOLT-4 leukemia 108%

CCOc1cc2ncc(C#N)c(Nc3ccc(OCc4cccc(F)c4)c(Cl)c3)c2cc1NC(=O)CCCCC1CCSS1 (centres undefined)
inactive: HCT-15 colon 97% | HT29 colon 86.8% | SNB-75 CNS 97.8% | SNB-19 CNS 105% | U251 CNS 82.5% | PC-3 prostate 83.9% | UACC-62 melanoma 89% | LOX IMVI melanoma 79.5% | SK-MEL-28 melanoma 101% | SK-MEL-2 melanoma 94.3% | EKVX NSCLC 78.5% | SN12C renal 88.6% | UO-31 renal 55.8% | TK-10 renal 92.2% | ACHN renal 91.3% | CAKI-1 renal 72% | A498 renal 70.1% | CCRF-CEM leukemia 78.9% | MOLT-4 leukemia 78.5%

O=CNc1ccc2c(c1)Cc1cccc(NC=O)c1-2
inactive: HCT-15 colon 91.8% | HT29 colon 96.2% | SNB-75 CNS 90.7% | SNB-19 CNS 102% | U251 CNS 95.1% | PC-3 prostate 95.2% | UACC-62 melanoma 72.1% | LOX IMVI melanoma 90.5% | SK-MEL-28 melanoma 112% | SK-MEL-2 melanoma 106% | EKVX NSCLC 80.4% | SN12C renal 95.8% | UO-31 renal 78.8% | TK-10 renal 98.7% | ACHN renal 85.8% | CAKI-1 renal 93% | A498 renal 105% | CCRF-CEM leukemia 107% | MOLT-4 leukemia 75%

O=C(CCl)Oc1ccc(-c2ccccc2)c(Br)c1
inactive: HCT-15 colon 110% | HT29 colon 109% | SNB-75 CNS 95.6% | SNB-19 CNS 107% | U251 CNS 102% | PC-3 prostate 97.2% | UACC-62 melanoma 99.6% | LOX IMVI melanoma 97% | SK-MEL-28 melanoma 107% | SK-MEL-2 melanoma 104% | EKVX NSCLC 115% | SN12C renal 109% | UO-31 renal 92.8% | TK-10 renal 105% | ACHN renal 108% | CAKI-1 renal 98.5% | A498 renal 95% | CCRF-CEM leukemia 118% | MOLT-4 leukemia 105%

O=Nc1c(O)c(Cl)cc2ccccc12
inactive: HCT-15 colon 87.9% | HT29 colon 83.1% | SNB-75 CNS 62% | SNB-19 CNS 88.9% | U251 CNS 65.6% | PC-3 prostate 66.7% | UACC-62 melanoma 77.5% | LOX IMVI melanoma 72.4% | SK-MEL-28 melanoma 92.1% | SK-MEL-2 melanoma 93.4% | EKVX NSCLC 111% | SN12C renal 82.6% | UO-31 renal 64.3% | TK-10 renal 66.3% | ACHN renal 65.3% | CAKI-1 renal 76.5% | A498 renal 77.2% | CCRF-CEM leukemia 39.4% | MOLT-4 leukemia 45.7%

Nc1ccc(S(=O)(=O)O)c2ccc(N=Nc3ccc(N=Nc4ccc(S(=O)(=O)O)cc4)c4ccccc34)c(O)c12
inactive: HCT-15 colon 115% | HT29 colon 103% | SNB-75 CNS 76.5% | SNB-19 CNS 95.9% | U251 CNS 111% | PC-3 prostate 91.6% | UACC-62 melanoma 91.3% | LOX IMVI melanoma 98.1% | SK-MEL-28 melanoma 109% | SK-MEL-2 melanoma 110% | EKVX NSCLC 124% | SN12C renal 98.1% | UO-31 renal 55.8% | TK-10 renal 98.7% | ACHN renal 101% | CAKI-1 renal 95.3% | A498 renal 98.8% | CCRF-CEM leukemia 106% | MOLT-4 leukemia 80.2%

O=C1c2cc3c(cc2-c2c1c1ccc(F)cc1c(=O)n2C[C@H](O)[C@@H](O)[C@H](O)CO)OCO3
active: HCT-15 colon 5.37% | HT29 colon -2.72% | SNB-75 CNS -38.4% | SNB-19 CNS 4.38% | U251 CNS -19.1% | PC-3 prostate 7.25% | UACC-62 melanoma -55.5% | LOX IMVI melanoma -30.4% | SK-MEL-28 melanoma -37.6% | SK-MEL-2 melanoma -27.2% | SN12C renal 4.69% | UO-31 renal -21.3% | TK-10 renal -0.938% | ACHN renal -42.9% | CAKI-1 renal -7.09% | A498 renal -78.8% | CCRF-CEM leukemia 5.88% | MOLT-4 leukemia -6.28%
inactive: EKVX NSCLC 13%

CC(C)(C)CC(C)(C)c1ccc(OCCOCC[N+](C)(C)Cc2ccccc2)cc1
active: HT29 colon -50.5% | SNB-75 CNS -26% | SNB-19 CNS -89% | U251 CNS -88.5% | PC-3 prostate -13.9% | UACC-62 melanoma -98.5% | LOX IMVI melanoma -29.4% | SK-MEL-28 melanoma -67% | SK-MEL-2 melanoma -69.4% | SN12C renal -29.2% | TK-10 renal -0.335% | CCRF-CEM leukemia -25.8% | MOLT-4 leukemia -20%
inactive: HCT-15 colon 95.2% | EKVX NSCLC 22.3% | UO-31 renal 86.1% | ACHN renal 73.2% | CAKI-1 renal 97.3% | A498 renal 17.7%

CC(=O)NCC1c2c(n(C)c3c(Cl)c(Cl)ccc23)C(=O)NC1(C)C (centres undefined)
inactive: HCT-15 colon 102% | HT29 colon 108% | SNB-75 CNS 87.7% | SNB-19 CNS 102% | U251 CNS 94.7% | PC-3 prostate 91% | UACC-62 melanoma 94.4% | LOX IMVI melanoma 95% | SK-MEL-28 melanoma 111% | SK-MEL-2 melanoma 103% | EKVX NSCLC 90.7% | SN12C renal 85.5% | UO-31 renal 84.6% | TK-10 renal 89.5% | ACHN renal 95.1% | CAKI-1 renal 77.4% | A498 renal 93% | CCRF-CEM leukemia 107% | MOLT-4 leukemia 84.9%

O=C1OC(c2ccccc2)C(O)=C1c1ccccc1 (centres undefined)
inactive: HCT-15 colon 108% | HT29 colon 111% | SNB-75 CNS 102% | SNB-19 CNS 105% | U251 CNS 100% | PC-3 prostate 99.1% | UACC-62 melanoma 104% | LOX IMVI melanoma 113% | SK-MEL-28 melanoma 120% | SK-MEL-2 melanoma 117% | EKVX NSCLC 104% | SN12C renal 98.9% | UO-31 renal 79.7% | TK-10 renal 110% | ACHN renal 103% | CAKI-1 renal 95% | A498 renal 100% | CCRF-CEM leukemia 89.7% | MOLT-4 leukemia 90.1%

CC(=O)Nc1ccc(S(=O)(=O)Nc2cccc(-c3nc(-c4ccc(NC(=O)c5cccnc5)cc4Cl)no3)c2)cc1
active: HT29 colon 9.79%
inactive: HCT-15 colon 88.3% | SNB-75 CNS 27.6% | SNB-19 CNS 37.7% | U251 CNS 29.7% | PC-3 prostate 25.8% | UACC-62 melanoma 37.4% | LOX IMVI melanoma 40.2% | SK-MEL-28 melanoma 50.6% | SK-MEL-2 melanoma 35.9% | EKVX NSCLC 54.3% | SN12C renal 41.3% | UO-31 renal 82.9% | TK-10 renal 69.9% | ACHN renal 81.2% | CAKI-1 renal 90.6% | A498 renal 36.9% | CCRF-CEM leukemia 23.3% | MOLT-4 leukemia 25.8%

CNc1ccc(-c2cc(=O)oc3ccc(Cl)cc23)cc1
active: HT29 colon -2.77% | U251 CNS 8.91% | A498 renal -3.47%
inactive: HCT-15 colon 14.9% | SNB-75 CNS 40.9% | SNB-19 CNS 22.7% | PC-3 prostate 12.8% | UACC-62 melanoma 31.7% | LOX IMVI melanoma 24.1% | SK-MEL-28 melanoma 58.5% | SK-MEL-2 melanoma 33.7% | EKVX NSCLC 40.1% | SN12C renal 29.9% | UO-31 renal 47.7% | TK-10 renal 50% | ACHN renal 37% | CAKI-1 renal 34.4% | CCRF-CEM leukemia 14.4% | MOLT-4 leukemia 11.3%

COc1cc2c(cc1-c1c(C)noc1C)ncc1nc(C3CCOCC3)n([C@@H](C)COC(F)F)c12
active: UO-31 renal -38.3% | CAKI-1 renal -11.1% | A498 renal -6.79%
inactive: HCT-15 colon 24.5% | HT29 colon 18.8% | SNB-75 CNS 28.7% | SNB-19 CNS 56.6% | U251 CNS 53.3% | PC-3 prostate 39.2% | UACC-62 melanoma 20.7% | LOX IMVI melanoma 24.2% | SK-MEL-28 melanoma 53.5% | SK-MEL-2 melanoma 76.4% | EKVX NSCLC 55.8% | SN12C renal 66.5% | TK-10 renal 26.6% | ACHN renal 36.9% | CCRF-CEM leukemia 55.6% | MOLT-4 leukemia 48%

O=C(Nc1ccc(Cl)cc1)c1cc2cc(F)ccc2cc1O
inactive: HCT-15 colon 13.1% | HT29 colon 72.5% | SNB-75 CNS 18.7% | SNB-19 CNS 21.3% | UACC-62 melanoma 10.9% | LOX IMVI melanoma 17.8% | SK-MEL-28 melanoma 12.1% | EKVX NSCLC 17% | UO-31 renal 12.6% | TK-10 renal 17.7% | CAKI-1 renal 12% | CCRF-CEM leukemia 15.6%
active: U251 CNS 5.79% | PC-3 prostate 9.4% | SK-MEL-2 melanoma 6.39% | SN12C renal 7.85% | ACHN renal 3.91% | A498 renal -43.4% | MOLT-4 leukemia 7.89%

CN1CCN(CCCOc2cccc3nc(Nc4cc(Cl)cc(Cl)c4)ccc23)CC1
inactive: SNB-75 CNS 36.4% | SK-MEL-2 melanoma 86.9% | EKVX NSCLC 26.6% | SN12C renal 36.1% | TK-10 renal 71.9% | CAKI-1 renal 30.7% | A498 renal 23.8%
active: HCT-15 colon -73.6% | HT29 colon -80.1% | SNB-19 CNS 7.72% | U251 CNS -1.53% | PC-3 prostate 3.25% | UACC-62 melanoma -57.7% | LOX IMVI melanoma -92.9% | SK-MEL-28 melanoma -51.2% | UO-31 renal -15.8% | ACHN renal -5.36% | CCRF-CEM leukemia -40.7% | MOLT-4 leukemia -47.7%

Cc1ccc(-c2onc3c(=O)[nH]nc(-c4ccccc4)c23)cc1
active: HT29 colon -3.08%
inactive: HCT-15 colon 31.7% | SNB-75 CNS 10.1% | SNB-19 CNS 31.3% | U251 CNS 20.3% | PC-3 prostate 25.8% | UACC-62 melanoma 44.8% | LOX IMVI melanoma 37.6% | SK-MEL-28 melanoma 66.9% | SK-MEL-2 melanoma 25.6% | EKVX NSCLC 39% | SN12C renal 37.4% | UO-31 renal 47.7% | TK-10 renal 55% | ACHN renal 56.9% | CAKI-1 renal 33.9% | A498 renal 30% | CCRF-CEM leukemia 20.5% | MOLT-4 leukemia 26%
